# Inconclusive results are not listed. Entries that show only a call come without a potency. Calls of active or inactive are those of the source. Calls come from the whole dose curve.
# Experiment: Nuclear factor erythroid 2-related factor 2/antioxidant responsive element (Nrf2/ARE) small molecule agonists: luciferase reporter gene qHTS assay in human keratinocytes (AID 1919969); note: nearly all actives have a fitted effect of over 35% in size
# Settings: KeratinoSens HaCaT ARE-luciferase, luminescence, 24 h; series mostly up to 92.4 µM
# Text: National Center for Advancing Translational Sciences [NCATS]
# Division of Preclinical Innovation [DPI]
# U.S. Environmental Protection Agency [EPA]
# National Institutes of Environmental Health Sciences [NIEHS]
# National Toxicology Program [NTP]
# U.S. Food and Drug Administration [FDA]
# Oxidative stress has been implicated in the pathogenesis of a variety of diseases ranging from cancer to neurodegeneration. The antioxidant response element (ARE) signaling pathway plays an important role in the amelioration of oxidative stress. The KeratinoSens (Givaudan, Switzerland) is an in vitro test method which quantifies luciferase induction as a measure of activation of Keap1-Nrf2-antioxidationt/electrophile response element (ARE) dependant pathway in HaCaT human keratinocytes stably transfected with a selectable plasmid. The KeratinoSens assay is a cell-based assay with a reporter cell line to detect potential skin sensitizers by their ability to induce the Nrf2/ARE-response. The activation of the report gene under culture conditions can be detected by ONE-Glo Luciferase Assay System (Promega, Madison, WI). This cell line has been used to screen the Tox21 10K compound library to identify agonists that induce oxidative stress. The cytotoxicity of the Tox21 compound library against the KS-ARE cell line was tested in parallel by measuring the cell viability using CellTiter- Fluor assay system (Promega, Madison, WI) in the same wells.
# HaCaT derived cell line KeratinoSens were dispensed at 1,500 cells/5uL/well in 1536-well white wall/solid bottom plates using a Multidrop Combi (ThermoFisher Scientific, Waltham, MA) dispenser. After the assay plates were incubated at 37 C/5% CO2 for 5 h, 23 nL of compounds dissolved in DMSO, positive controls or DMSO only was transferred to the assay plate by a pintool workstation (Kalypsys, San Diego, CA). The plates were incubated at 37 C/5% CO2 for 23 h, followed by addition of 1uL/well of CellTiter-Fluor reagent into the assay plates using a Flying Reagent Dispenser (Aurora Discovery, San Diego, CA) for cell viability readout that measures cytotoxicity. After 1 h incubation at 37 C/5% CO2 the fluorescence intensity was measured using a ViewLux (PerkinElmer, Shelton, CT) plate reader. Then 4uL/well of One-Glo were added using a Flying Reagent Dispenser. After the plates were incubated at room temperature for 30 min, the luminescence intensity in the assay plates was measured using ViewLux plate reader.
# Potency is the fitted concentration of half-maximal effect.
SMILES,Potency,"activity, positive = activation"
Clc1cc(Cl)c(Cl)nc1Cl,inactive,
CCN(CC)CCNC(=O)c1cc(Br)c(N)cc1OC,inactive,
CCCCC(CC)COC(=O)CC#N (stereo not given),inactive,
COc1ccc(/C=C/S(=O)(=O)NC(=O)c2ccc(C)cc2Cl)cc1,inactive,
C=CC(=O)OCC(O)COc1ccccc1 (stereo not given),68.6 µM (active),
CN1CCC(=C2c3ccccc3CCc3sccc32)CC1,inactive,
C=C(C)C(=O)OCC(C)(C)COC(=O)C(=C)C,inactive,
O=CC(=O)c1ccccc1,68.7 µM (active),
CCOC(=O)[C@H](CCc1ccccc1)N[C@@H](C)C(=O)N(CC(=O)O)C1Cc2ccccc2C1,inactive,
CC1OC(=O)C(C)OC1=O (stereo not given),inactive,
CCCCCCCCCCCCCc1ccccc1,inactive,
CC(NN)c1ccccc1 (stereo not given),,-1.07% [at 19 µM] (inactive)
COc1cc(C)ccc1O,inactive,
CCOC(=O)[C@H](CCc1ccccc1)N[C@@H](C)C(=O)N1CCC[C@H]1C(=O)O,inactive,
O=c1cc[nH]cc1,inactive,
CC(=O)C=O,inactive,
CCCCOCCOC(=O)CCCCCCCCC(=O)OCCOCCCC,inactive,
Cc1ccc2c(Cl)cc(Cl)c(O)c2n1,inactive,
OC(CCN1CCCCC1)(c1ccccc1)c1ccccc1,inactive,
CCN(CCCCOC(=O)c1ccc(OC)c(OC)c1)C(C)Cc1ccc(OC)cc1 (stereo not given),inactive,

SMILES,Potency,"activity, positive = activation"
CC/C=C\CCOC(C)=O,inactive,
Nc1ccc(S(=O)(=O)O)cc1,inactive,
CC(C)C(=O)OC/C=C/c1ccccc1,inactive,
c1ccc(COCc2ccccc2)cc1,inactive,
CO[Si](OC)(OC)OC,inactive,
OC[C@@H](O)[C@H](O)[C@@H](O)[C@@H](O)CO,inactive,
CCCCCCCCCCCCC,inactive,
CCCCC,inactive,
CCCCCCCC1CCCC1=O (stereo not given),inactive,
O=C(Cn1ccnc1[N+](=O)[O-])NCCO,inactive,
O=c1c(O)c(O)c1=O,inactive,
CCCCC1=NC2(CCCC2)C(=O)N1Cc1ccc(-c2ccccc2-c2nn[nH]n2)cc1,inactive,
CCNS(=O)(=O)c1ccc(C)cc1,inactive,
Cc1ccc(C(=O)c2ccccc2)cc1,inactive,
Cc1ccc2c(c1)c1c3n2CCNC3CCC1 (stereo not given),inactive,
CCC(=O)OC(=O)CC,27.1 µM (active),
C#CC(C)(CC)OC(=O)c1ccccc1C(=O)O (stereo not given),inactive,
Nc1cccc2c(=O)[nH][nH]c(=O)c12,inactive,
OC1(c2ccccc2)CCNCC1,inactive,
CCn1cc(C(=O)O)c(=O)c2cc(F)c(N3CCNC(C)C3)c(F)c21 (stereo not given),inactive,
